# Measurements published in PubChem BioAssay (Tox21).
# Active and inactive are the calls of the source. The call rests on the fitted dose curve; in most records, active means well fitted curve in the direction sought with a large enough effect in the repeat runs; inconclusive means weak or mixed curves; inactive means flat fitted curve, though single readings scatter.
# Assay: qHTS assay to test for compound auto fluorescence at 460 nm (blue) in HepG2 cell free culture (AID 720685)
# Conditions: Cell-free culture medium, blue autofluorescence 405/460 nm; series mostly up to 46 µM
# Description: U.S. Tox21 Program National Center for Advancing Translational Sciences [NCATS] NIH Chemical Genomics Center [NCGC] U.S. Environmental Protection Agency [EPA] National Institutes of Environmental Health Sciences [NIEHS] National Toxicology Program [NTP] U.S. Food and Drug Administration [FDA] Tox21 Assay Overview: Compound auto fluorescence often interferes with screening of the compound library against various biological targets and signaling pathways. Some of these compounds may have fluorophoric properties. Such properties may interfere with the assay outputs resulting in false positives and/or negatives. To decrease such complications and ensure the compound activities are relevant in terms of biological response, the Tox21 10K compound library was screened for auto fluorescence. From the fluorophores used as reporter signals in our screening assays, the auto fluorescence equivalencies of compounds against three fluorophores have been evaluated: Triamterene, Fluorescein and Rose Bengal sodium for blue, green and red fluorescence, respectively. The fluorescence intensities were measured using Excitation/Emission wavelengths at 405/460nm, 485/535nm and 540/590nm for blue, green and red labels, respectively. This assay includes the blue fluorescence data.
# Tox21 Assay Protocol Summary: 5 uL of culture medium (MEM containing 10% FBS) per well was dispensed into black wall/clear bottom 1536-well plates using a Multidrop Combi Dispenser (ThermoFisher Scientific, Waltham, MA). After 23 nL compound or DMSO vehicle was transferred into assay plate by a pintool work station (Kalypsys, San Diego, CA), fluorescence intensities in the assay plates were measured by an Envision (PerkinElmer, Shelton, CT) plate reader using three labels for measuring blue, green and red fluorescence at […] 460, 535 and 590nm respectively.
row,SMILES,outcome
1,Cc1ccc2c(c1)[C@]13CCCC[C@@H]1[C@H](C2)N(C)CC3,inactive
2,Clc1ccc([C@@H]2C[C@H]3CC[C@@H]2N3)cn1,inactive
3,CC[C@@H](O)C(C[C@@H](C)N(C)C)(c1ccccc1)c1ccccc1,inactive
4,CCC(=O)O[C@H]1[C@@H](N2CCCCC2)C[C@H]2[C@@H]3CC[C@H]4C[C@H](OC(C)=O)[C@@H](N5CCCCC5)C[C@]4(C)[C@H]3CC[C@@]21C,inactive
5,CC(=O)O[C@H]1C[C@H](O[C@H]2[C@@H](O)C[C@H](O[C@H]3[C@@H](O)C[C@H](OC4CC[C@@]5(C)C(CC[C@@H]6[C@@H]5CC[C@]5(C)[C@@H](C7=CC(=O)OC7)[C@@H](O)C[C@]65O)C4)O[C@@H]3C)O[C@@H]2C)O[C@H](C)[C@H]1O[C@@H]1O[C@H](CO)[C@@H](O)[C@H](O)[C@H]1O (stereo partly specified),inactive
6,C[C@]12CC[C@H]3[C@@H](CCC4=CC(=O)CC[C@@]43C)[C@@H]1CC[C@@H]2OC(=O)CCc1ccccc1,inactive
7,CN1C2CCC1CC(OC(c1ccccc1)c1ccc(Cl)cc1)C2 (stereo unspecified),inactive
8,COc1cc(C[C@H](C)N)c(OC)cc1Br,inactive
9,CCC(=O)O[C@](Cc1ccccc1)(c1ccccc1)[C@H](C)CN(C)C,inactive
10,C#C[C@]1(OC(=O)CCCCCC)CC[C@H]2[C@@H]3CCC4=CC(=O)CC[C@@H]4[C@H]3CC[C@@]21C,inactive
11,CN1CCN=C(c2ccccc2)c2cc(Cl)ccc21,inactive
